Bioassay records deposited in PubChem BioAssay by several laboratories.
The list is not random: actives were taken first. Their share in the collection is about 32%.
CYP2C19 act = activators of human cytochrome P450 2C19. activation factor at 5 µM. recombinant CYP2C19, luciferin-H EGE luminescence; stronger effect = higher value; 0 = fully inhibited enzyme, 1 = untreated enzyme. 96,000 tested, under 10 active. AID 1025;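 active means activation factor of at least 2 at 5 µM in the primary screen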;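 further: 0 = wells with 2.5 mM tranylcypromine and 1 = vehicle-only wells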
Target sequence (P33261 whole entry, looked up): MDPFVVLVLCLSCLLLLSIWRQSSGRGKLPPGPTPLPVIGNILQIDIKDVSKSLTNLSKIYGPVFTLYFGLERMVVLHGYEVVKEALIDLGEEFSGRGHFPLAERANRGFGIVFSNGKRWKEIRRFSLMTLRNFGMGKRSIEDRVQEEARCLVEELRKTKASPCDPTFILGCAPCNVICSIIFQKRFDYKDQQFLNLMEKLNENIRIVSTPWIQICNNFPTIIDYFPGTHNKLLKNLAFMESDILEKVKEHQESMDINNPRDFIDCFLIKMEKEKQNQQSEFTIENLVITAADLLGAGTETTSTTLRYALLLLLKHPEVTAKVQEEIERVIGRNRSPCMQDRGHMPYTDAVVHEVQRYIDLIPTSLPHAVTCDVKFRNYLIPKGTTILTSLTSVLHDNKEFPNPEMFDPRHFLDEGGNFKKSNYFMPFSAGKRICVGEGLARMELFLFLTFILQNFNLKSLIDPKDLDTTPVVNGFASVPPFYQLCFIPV
CYP2C9 inh = inhibitors of human CYP2C9; P11712; CYP2C9 Supersomes, luciferin-H conversion, luminescence; inhibition, % at 5 µM; 20% of 96,000 active;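 active means blocking of liver enzyme CYP2C9 beyond about 50% at 5 µM, limit read from the data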
CYP2C9 act = CYP2C9 (human) activation; activation factor at 5 µM; recombinant CYP2C9, luciferin-H conversion, luminescence; stronger effect = higher value; factor 1 = untreated enzyme, 0 = blocked; P11712; 1.4% of 96,000 active; AID 1024;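 active means activation factor of 2 or more for CYP2C9 at a 5 µM dose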;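 further: 0 = sulfaphenazole-blocked wells and 1 = vehicle-only wells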
CYP2C19 inhib = human CYP2C19 inhibition; 21% of 96,000 active; inhibition, % at 5 µM; CYP2C19 Supersomes, luciferin-H EGE luminescence, 30 min; AID 778;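 active means CYP2C19 inhibition above a set limit at 5 µM in the primary screen, cut at about 50% in these data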;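 further: plate controls were negative control wells for no effect and 2.5 mM tranylcypromine positive control for full effect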
PostGolgi ctrl = yeast control strain growth, post-Golgi counter-screen. efflux-deficient yeast background strain, growth absorbance A615, 16 h. inhibition, % at 10 µM. 5% of 98,000 active
PostGolgi yeast = growth inhibition of a yeast mutant, post-Golgi transport screen; 0.9% of 98,000 active; AID 739; inhibition, % at 10 µM; post-Golgi transport phenotypic cell assay;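 further: yeast cells grown in 1536-well plates; yeast grown about 18 h at 30C before absorbance read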
Starred values were filed as active, the others as inactive; x = no result given. Unless noted, no stated cut-off is given here; in the data, active means inhibition above about 30%; inactive means the rest.

SMILES	CYP2C19 act	CYP2C9 inh	CYP2C9 act	CYP2C19 inhib	PostGolgi ctrl	PostGolgi yeast
CCN(CC)c1ccc2cc(C(=O)Nc3ccc(-n4cnnn4)c(OC)c3)c(=O)oc2c1	1	4	1	-2	x	x
Cc1ccc(C(CC(=O)N2CCOCC2)c2ccco2)cc1 (stereo not given)	0.2	22	0.8	84*	11	-6
CC1(C)NC(=O)N(CC(=O)O)C1=O	0.9	-10	1.1	7	1	-1
O=C(CCn1c(=O)oc2ccccc21)NCCN1CCc2ccccc2C1	1.2	-10	1.1	-15	3	1
Cc1cc(C)nc(/N=C(\N)Nc2ccc(C)c([N+](=O)[O-])c2)n1	0.8	-4	1	19	4	-12
COc1ccc(CCNc2ccc(C)cc2)cc1	0.2	45	0.5	85*	-1	-8
CC(C)Sc1nc(NCc2ccco2)c2c3c(sc2n1)COC(C)(C)C3	0.9	69*	0.3	10	20	-3
Cc1oc2c(c1C(=O)Nc1ccc(C(=O)O)cc1)CCCC2	1.1	33	0.7	-8	-10	3
COc1ccc(OC)c(CN2CCN(C(=O)c3cccs3)CC2)c1	0.1	70*	0.3	91*	2	5
CCn1c(SCC(=O)c2ccccc2)nc2c(c1=O)SC(C)C2 (stereo not given)	0.6	90*	0.1	38	17	0
O=C(NCc1ccccc1Cl)C1CCCN(S(=O)(=O)c2cccc3nsnc23)C1 (stereo not given)	0.2	50*	0.5	77*	6	18
O=c1cc(CN2CCN(c3ccccc3)CC2)c2cc(O)c(-c3ccccc3)cc2o1	0.9	24	0.8	6	-6	-6
COc1ccc(CNS(=O)(=O)c2ccc3oc(C(=O)O)c(C)c3c2)cc1	x	x	x	x	0	-5
O=C(COc1ccc2ccccc2c1Br)NNC(=O)Nc1ccccc1	0.7	-45	1.4	28	13	-1
Cc1cc(C)c(C)c(S(=O)(=O)N2CCN(Cc3nc4ccccc4[nH]3)CC2)c1C	1	23	0.8	2	7	-3
O=C(Nc1c(C(=O)NCc2ccco2)cnn1-c1ccccc1)c1ccc(F)cc1	0.6	42	0.6	43	-3	-1
Cc1cc2c(c(=O)o1)C(C13C=CC(CC1)C3)C(C#N)=C(N)O2 (stereo not given)	0.3	75*	0.2	72*	-2	-1
COn1c2c(c3c4nonc4ccc31)CCCC2	0.6	12	0.9	38	-2	15
O=S(=O)(Cc1cc(Cl)nc(-c2ccccc2)n1)c1ccccc1	0.1	-38	1.4	92*	15	-2
CC(=O)c1c[nH]c(C(=O)NCC2CCCO2)c1 (stereo not given)	0.3	11	0.9	69*	0	19
CCCCC(CC)CN1C(=O)/C(=C/c2ccncc2)SC1=S (stereo not given)	0.4	70*	0.3	62*	32*	13
O=S(=O)(c1ccccc1)N(Cc1ccccc1)c1ccccn1	0.3	57*	0.4	67*	18	21
CC(C)NC(=O)C1CC(=O)N(c2ccc(F)c(Cl)c2)C1 (stereo not given)	0.7	-49	1.5	27	11	7
CCC(C)NC(=O)CSC1=Nc2ccccc2C2=NC(CC(=O)NCc3ccccc3)C(=O)N12 (stereo not given)	x	x	x	x	-3	-1
Fc1ccc(CN2CCN(c3ncccn3)CC2)cc1	0.4	13	0.9	57*	6	-3
SMILES	CYP2C19 act	CYP2C9 inh	CYP2C9 act	CYP2C19 inhib	PostGolgi ctrl	PostGolgi yeast
COc1ccc(S(=O)(=O)N2CCC(C(=O)NCc3ccccn3)CC2)cc1C	0.8	-130	2.3*	24	-3	-12
Cn1c(CNC(=O)c2ccc(Cl)c(Cl)c2)nnc1SCC(=O)Nc1sc2c(c1C#N)CCCC2	0.9	21	0.8	11	-5	-4
CCn1nnc(-c2ccccc2NC(=O)c2cc(OC)cc(OC)c2)n1	0.9	19	0.8	11	10	-13
COc1ccc(Nc2nc(N)nc(CN3CCc4ccccc4C3)n2)cc1	0.6	56*	0.4	38	3	1
Clc1ccc2[nH]c(-c3ccccc3)cc2c1	0.7	50	0.5	32	42*	-6
CCc1nc2cc(CC(=O)O)ccc2o1	1	20	0.8	-3	19	5
Cc1ccc(S(=O)(=O)N(C)c2ccc(C(=O)N3CCC(C(N)=O)CC3)cc2)cc1	1	9	0.9	4	3	-3
COc1ccc(CCNC(=O)c2ccn[nH]2)cc1OC	0.9	24	0.8	14	9	-3
CCc1nc(SCC(=O)NCCc2ccccc2)n[nH]1	0.4	-1	1	56*	0	-6
Cc1cc(Br)c(S(=O)(=O)n2nnc3ccccc32)cc1C	0.6	28	0.7	42	1	10
Cc1cc(NC(=O)c2cccc(S(=O)(=O)N3CCCCCC3)c2)n(-c2ccccn2)n1	0.7	29	0.7	26	-7	-8
CN(CC(=O)OCC(=O)NC(=O)c1cccn1C)S(=O)(=O)c1ccc(Cl)cc1	1	0	1	1	27	-7
O=C(NCc1ccco1)c1ccc(Br)s1	0.3	37	0.6	70*	3	0
CC(C)c1nc(SCC(=O)NCc2ccccc2)n[nH]1	0.5	-13	1.1	54*	1	4
Cc1ccc(/C=N/c2sc3c(c2C#N)CCC3)o1	1	23	0.8	4	19	-8
Cc1noc(/C=C/N(C)C)c1S(=O)(=O)N1CCCC(C(=O)NCc2ccccc2Cl)C1 (stereo not given)	0.8	78*	0.2	24	-7	2
CC1CCc2nn(CC(=O)NC3CCCC(C)C3C)cc2C1 (stereo not given)	1	3	1	2	17	7
Nc1nc(CN2CCN(c3ccccc3F)CC2)nc(Nc2ccccc2)n1	0.6	77*	0.2	42	1	0
Cc1ccc2nc(SCC(=O)NC(=O)NCc3ccco3)[nH]c2c1	0.2	71*	0.3	80*	6	-5
CC(C)Cn1c(-c2ccccc2F)n[nH]c1=S	0.2	46	0.5	81*	33*	8
Cc1occc1-c1nnc(SCC(=O)Nc2ccccc2N2CCCCC2)n1C	0.5	28	0.7	45	11	-2
Cc1ccc(-c2noc(CCC(=O)NCC3CCCO3)n2)cc1 (stereo not given)	1	-3	1	-2	5	9
Cc1ccc(S(=O)(=O)N2CCCC(c3nc(-c4ccc(C)o4)no3)C2)cc1 (stereo not given)	0.1	83*	0.2	90*	14	0
